Sampled rows, rich in hits. Any-hit rate of the full collection: about 7.4%.
p53 reactivation – qHTS assay for re-activators of p53 using a Luc reporter; H1299 p53-A138V BP100-luciferase reporter, luminescence, 24 h; Potency, µM (series often up to 92.2 µM), most hits filed as activators; hit rate 0.063% among 320,000; AID 504706, 2011; also: nearly all actives have a fitted effect of over 45% in size
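p53-null H1299 cells stably carrying temperature-sensitive p53-A138V and a BP100-luciferase reporter were pinned with compounds (4-point, 1:5 series) and held 24 hrs at 37 deg C. Luminescence was read 10 min after detection reagent.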
SMN2 splice up – qHTS Assay for Enhancers of SMN2 Splice Variant Expression. hit rate 2.8% among 210,000. Potency, µM (titrated, usually from 46.1 µM), hits mostly activators. HEK293 SMN2-luciferase splicing reporter, luminescence, 30-36 h; also: nearly all actives have a fitted effect of over 55% in size
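qHTS luciferase splicing reporter: luminescence rises when SMN2 exon 7 is included in transfected HEK293 cells. Compound exposure lasted 30-36 h at 37C, with 4.5 mM final sodium butyrate as control, followed by a ONE-Glo read.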
ELG1 genotoxic – qHTS screen for small molecules that induce genotoxicity in human embryonic kidney (HEK293T) cells expressing luciferase-tagged ELG1; hit rate 1.3% among 330,000; HEK293T ELG1-luciferase reporter, luminescence, 16 h; Potency, µM (doses to about 46 µM), usual class: activators; also: nearly all actives have a fitted effect of over 60% in size
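Genotoxicity was scored as increased ELG1-luciferase reporter signal, measured by ONE-Glo luminescence (30 min, room temperature). Compound or vehicle exposure of the HEK293T reporter cells lasted 16 hr at 37°C.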
NPC1 prom act – qHTS Assay for NPC1 Promoter Activators; AID 485313, 2010; Potency, µM (doses to about 9.22 µM), actives largely listed as activators; Huh7 NPC1 promoter luciferase reporter, 24 h; hit rate 2.4% among 320,000; also: nearly all actives have a fitted effect of over 60% in size
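Luciferase expression driven by the NPC1 promoter was measured in stably transfected Huh7 cells after a 24 h compound incubation, using a luciferase reagent and a luminescence read.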
Rab9 prom act – qHTS Assay for Rab9 Promoter Activators. Huh7 Rab9 promoter-luciferase reporter, luminescence, 24 h. Potency, µM (highest dose often 9.22 µM), most hits filed as activators. hit rate 2.8% among 320,000; also: nearly all actives have a fitted effect of over 60% in size
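Cell-based reporter: Huh7 stable for Rab9 promoter-driven luciferase, plated in reduced-serum medium with 10% FBS at 1500 cells/well, compound-treated 24 h at 37 °C, luminescence read after 10 min reagent.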
FLuc counter – qHTS profiling assay for firefly luciferase inhibitor/activator using purifed enzyme and Km concentrations of substrates (counterscreen for miR-21 project). AID 588342, 2011. purified FLuc, Km substrates, luminescence inhibition. Potency, µM (series often up to 57.5 µM), hits mostly inhibitors. Luciferin 4-monooxygenase (Photinus pyralis), P08659. hit rate 6.9% among 360,000; also: nearly all actives have a fitted effect of over 55% in size
Target sequence (P08659 whole entry, looked up): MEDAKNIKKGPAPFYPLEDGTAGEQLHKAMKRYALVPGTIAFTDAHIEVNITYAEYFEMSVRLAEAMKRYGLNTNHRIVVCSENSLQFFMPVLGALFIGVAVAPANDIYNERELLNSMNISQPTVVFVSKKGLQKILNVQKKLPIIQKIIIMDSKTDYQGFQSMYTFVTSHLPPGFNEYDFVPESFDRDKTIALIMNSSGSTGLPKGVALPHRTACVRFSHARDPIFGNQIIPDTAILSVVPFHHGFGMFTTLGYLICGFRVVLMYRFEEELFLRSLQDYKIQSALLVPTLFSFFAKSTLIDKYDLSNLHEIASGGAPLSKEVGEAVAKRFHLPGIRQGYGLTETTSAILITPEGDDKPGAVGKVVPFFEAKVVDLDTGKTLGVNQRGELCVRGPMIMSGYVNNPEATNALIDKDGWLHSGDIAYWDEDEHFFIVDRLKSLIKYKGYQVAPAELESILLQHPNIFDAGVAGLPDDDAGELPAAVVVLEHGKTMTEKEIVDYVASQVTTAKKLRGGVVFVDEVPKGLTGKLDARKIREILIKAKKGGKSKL
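Purified P. pyralis luciferase, 10 nM final, with Km-level 10 uM D-luciferin and 10 uM ATP in 50 mM Tris acetate pH 7.5, 10 mM Mg acetate, 0.01% Tween-20, 0.05% BSA; 6-point qHTS titration about 60 µM downward; luminescence read.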
Hits are given with their value; [ ] = dose if it differs, or a comment. Calls follow the shape of the dose curve; as a rule, active = well fitted curve in the direction sought with a large enough effect; inconclusive = small, poorly fitted or top-dose-only effect, or another doubt; inactive = no such curve, though single readings can be large; an effect the other way counts as inactive or inconclusive.

What do the screens show for `CN(C)c1ccc(/C=C(\C#N)c2ccccn2)cc1`?
p53 reactivation: inactive; ELG1 genotoxic: inconclusive; NPC1 prom act: 0.447µM; Rab9 prom act: 0.398µM; FLuc counter: 0.239µM

How did Cc1ccc(Nc2cc(C)nc(-c3ccccc3)n2)cc1 do in these assays?
p53 reactivation: inconclusive; ELG1 genotoxic: inconclusive; NPC1 prom act: inconclusive; Rab9 prom act: inconclusive; FLuc counter: 21.3µM

Results for O=C(NCCCN1CCN(c2cccc(Cl)c2)CC1)Nc1ccccc1C(F)(F)F ?
SMN2 splice up: inactive; FLuc counter: inactive

What do the screens show for `Cc1csc(SCC(=O)c2cc(C)n(Cc3cccs3)c2C)n1`?
p53 reactivation: inactive; SMN2 splice up: inactive; ELG1 genotoxic: inconclusive; NPC1 prom act: inconclusive; Rab9 prom act: 0.32µM; FLuc counter: 0.17µM

How did Cn1c(=O)n(C)c2cc(NS(=O)(=O)c3ccc(C(C)(C)C)cc3)c(NCc3ccccc3)cc21 do in these assays?
SMN2 splice up: 5.6µM; FLuc counter: inconclusive

How did O=C(c1ccco1)N1CCN(Cc2ccc(Cl)cc2)CC1 do in these assays?
p53 reactivation: inactive; SMN2 splice up: inactive; ELG1 genotoxic: inactive; NPC1 prom act: inactive; Rab9 prom act: inactive; FLuc counter: inactive

What do the screens show for `Cc1ccc2[nH]c3ccccc3c(=O)c2c1`?
p53 reactivation: inactive; ELG1 genotoxic: inactive; NPC1 prom act: inconclusive; Rab9 prom act: inactive; FLuc counter: 16.9µM

What do the screens show for `O=C(N/N=C/c1ccc(O)cc1)c1csc2c1CCCC2`?
p53 reactivation: inconclusive; SMN2 splice up: inactive; ELG1 genotoxic: inactive; NPC1 prom act: inactive; Rab9 prom act: inactive; FLuc counter: 13µM

What do the screens show for `O=C1C(=O)N(C2CCN(C(=O)c3ccccc3Cl)CC2)CCN1Cc1ccc(F)cc1`?
FLuc counter: inactive

Results for O=C(/C=C/c1ccccc1)Nc1nc(-c2ccncc2)cs1 ?
p53 reactivation: inactive; SMN2 splice up: inactive; ELG1 genotoxic: inactive; NPC1 prom act: inactive; Rab9 prom act: inactive; FLuc counter: 2.7µM

Results for COc1ccc(/C=C/C(=O)Nc2ccc(C)c(S(=O)(=O)N3CCOCC3)c2)cc1 ?
p53 reactivation: inactive; ELG1 genotoxic: inactive

Results for CCn1cc(CNC(=O)c2cc(-c3ccc(C)cc3)nc3ccc(Br)cc23)c(C)n1 ?
SMN2 splice up: inactive; FLuc counter: inconclusive

How did Cc1nn(CCC(=O)N2CCN(c3ccccc3F)CC2)c(C)c1S(=O)(=O)N1CCCC1 do in these assays?
FLuc counter: inactive

Results for CN(CC(=O)Nc1c(Cl)cccc1Cl)C(=O)Cc1cccs1 ?
p53 reactivation: inactive; ELG1 genotoxic: inactive; NPC1 prom act: inactive; Rab9 prom act: inactive; FLuc counter: inactive

How did Nc1cc(Cl)ccc1Oc1ccc2ccccc2c1 do in these assays?
p53 reactivation: inconclusive; SMN2 splice up: inactive; ELG1 genotoxic: inconclusive; NPC1 prom act: inactive; Rab9 prom act: inactive; FLuc counter: inconclusive

What do the screens show for `O=C(NCCSCc1ccco1)Nc1ccc(Cl)cc1`?
SMN2 splice up: inconclusive; FLuc counter: 11µM

How did CCOc1ccc(-c2nnc(SCC(=O)Nc3cccc(Cl)c3C)o2)cc1 do in these assays?
FLuc counter: 13.5µM

What do the screens show for `Cc1ccc(SCc2cc(=O)n3ccsc3n2)c(C)c1`?
p53 reactivation: inconclusive; SMN2 splice up: 13µM; ELG1 genotoxic: inconclusive; NPC1 prom act: inconclusive; Rab9 prom act: 3.2µM; FLuc counter: 15µM

Results for C=CCOC(=O)C1=C(C)NC(=O)NC1c1ccc2c(c1)OCO2 (centres undefined) ?
p53 reactivation: inactive; ELG1 genotoxic: inactive; NPC1 prom act: inactive; Rab9 prom act: inactive; FLuc counter: inactive

How did NC(=O)c1ccc(NC(=O)COC(=O)/C=C/c2ccc3c(c2)OCO3)cc1 do in these assays?
p53 reactivation: inactive; ELG1 genotoxic: inactive; NPC1 prom act: inactive; Rab9 prom act: inactive; FLuc counter: 12µM

What do the screens show for `COc1ccc(/C=N/Nc2cc(C)nc3c(C)cccc23)cc1`?
ELG1 genotoxic: inactive; NPC1 prom act: inactive; Rab9 prom act: inactive; FLuc counter: inconclusive

What do the screens show for `CCn1c(O)c(N=NC(=O)c2cccs2)c2ccccc21`?
p53 reactivation: inactive; SMN2 splice up: inactive; ELG1 genotoxic: inactive; NPC1 prom act: inconclusive; Rab9 prom act: inactive; FLuc counter: 17µM

Results for COc1cccc(NC(=O)c2cccc(N3C(=O)C4CCC(C)CC4C3=O)c2)c1 (centres undefined) ?
p53 reactivation: inactive; ELG1 genotoxic: inactive; NPC1 prom act: inactive; Rab9 prom act: inactive; FLuc counter: inactive

What do the screens show for `O=C1C(Cl)=C(Sc2nnc3c4ccccc4c4ccccc4c3n2)C(=O)c2ccccc21`?
SMN2 splice up: inactive[9.22 µM]

How did O=C(Cn1nnc(-c2ccc(N3CCOCC3)cc2)n1)N1CCOCC1 do in these assays?
p53 reactivation: inactive; ELG1 genotoxic: inactive; NPC1 prom act: inconclusive; Rab9 prom act: inactive; FLuc counter: 11µM

What do the screens show for `O=C(NCCCCNC(=O)c1cccnc1)c1cccnc1`?
p53 reactivation: inactive; SMN2 splice up: inactive; ELG1 genotoxic: inactive; NPC1 prom act: inactive; Rab9 prom act: inactive; FLuc counter: inactive

What do the screens show for `COc1ccc2ccccc2c1C(=O)/C=C\c1ccoc1`?
p53 reactivation: inactive; SMN2 splice up: inactive; ELG1 genotoxic: inactive; NPC1 prom act: inactive; Rab9 prom act: inactive; FLuc counter: 27µM

Results for CC(Sc1nc2c(c(=O)[nH]1)CCCC2)C(=O)Nc1cc(C(F)(F)F)ccc1Cl (centres undefined) ?
FLuc counter: inactive

What do the screens show for `Cc1cc(C)cc(NC(=O)COC(=O)CC2CCCC2)c1`?
p53 reactivation: inactive; ELG1 genotoxic: inactive; NPC1 prom act: inactive; Rab9 prom act: inactive

Results for CCOc1ccc(CC(=O)NCC(c2cccs2)S(=O)(=O)c2ccc(F)c(C)c2)cc1 (centres undefined) ?
FLuc counter: inactive

Results for CC(C)c1ccc(C(=O)NC2=NCCS2)cc1 ?
p53 reactivation: inconclusive; SMN2 splice up: 2µM; ELG1 genotoxic: 1.6µM; NPC1 prom act: 0.56µM; Rab9 prom act: 0.4µM; FLuc counter: 1.9µM

How did Cc1ccc(C)c(-n2cc(CNC(C)Cn3cncn3)c(-c3ccccc3)n2)c1 (centres undefined) do in these assays?
p53 reactivation: inactive; ELG1 genotoxic: inactive; NPC1 prom act: inactive; Rab9 prom act: inactive; FLuc counter: inactive
